Experiment [1] in a line: viability loss in pontine glioma line – cell-based, SU-DIPG-XXV, MIPE5.0, CellTiter-Glo, qHTS, dose response (AID 1347065; cut-off not given, nearly all actives have AC50 up to about 26 µM;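 also: cells exposed to compound for 48 hours before ATP readout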). Particulars: CellTiter-Glo ATP luminescence.
Experiment [2] is described as follows: growth inhibition of DIPG cells – cell-based, MIPE4.0 library, CellTiter-Glo luminescence, qHTS (AID 1347066; cut-off not given, nearly all actives have AC50 up to about 30 µM;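 also: cells exposed to compound for 48 hours before readout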). Particulars: SU-DIPG-VI viability, CellTiter-Glo ATP luminescence. (In ATP-based viability assays light output follows the ATP content of the culture.)
A short description of experiment [3]: JHH-DIPG-1 glioma cell viability, MIPE5.0 library, CellTiter-Glo luminescence, qHTS (AID 1347067; cut-off not given, nearly all actives have AC50 up to about 26 µM;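 also: cells exposed to compound for 48 hours before readout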). The conditions noted are these: JHH-DIPG-1 glioma viability, CellTiter-Glo ATP luminescence.
A short description of experiment [4]: growth inhibition of DIPG cells – cell-based, MIPE5.0 library, qHTS (AID 1347068; cut-off not given, nearly all actives have IC50 up to about 30 µM). Particulars: SU-DIPG-XXV viability.
Experiment [5] can be described thus: MELAS cybrid and Rieske KO viability enhancers – cell-based, MELAS cybrids, Rieske KO mouse fibroblasts, CellTiter-Glo, primary screen (AID 1508586;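 active = mean z-score across replicates of 1.96 or higher in either the MELAS or the Rieske mutant cell line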;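 also: z relative to plate mean and SD of compound and empty wells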). The conditions noted are these: low glucose.
Experiment [6] in a line: viability loss with induced miR-34 in A549 – imaging, A549 dox-inducible miR-34, nuclei and caspase counts, primary screen (AID 1347080;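 active = compounds whose cell count with miR-34 switched on is under 0.7 times the count with it off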). Particulars: A549 miR-34 inducible, Hoechst nuclei count, 48 h.
Experiment [7] is described as follows: compounds altering HSF1 focus formation in cells – imaging, Selleck Cancer Library (AID 1347162; in the data active = plate-normalised HSF1 focus index below about 0.46). Particulars: human cells, HSF1 nuclear foci imaging, at 10 µM; SSMD: measured here: HSF1 foci SSMD mean; cell count: measured here: cell number; plate-normalised HSF1 focus index: stronger effect = lower value.
A short description of experiment [8]: drug combination growth inhibition, ovarian cancer – cell-based, oncology-focused library, rucaparib conditional, profiling panel (AID 1508598). Particulars: patient-derived ovarian cancer cells, CellTiter-Glo viability, 144 h, stronger effect = lower value.
Setting [9] is: MELAS cybrid survival, CellTiter-Glo 48 h, stronger effect = higher value.
Setting [10] is: Rieske KO mouse fibroblast survival, CellTiter-Glo 72 h.
Setting [11] is: stronger effect = lower value, cell number ratio, induced over uninduced.
[12] abbreviates: measured here: relative caspase fold change +Dox/-Dox.
The mark [13] stands for this setting: measured here: total cells with miR-34 induction, stronger effect = lower value.
Where [14] appears, read: measured here: total cells without miR-34 induction.

Molecules are shown by their SMILES. Values joined by “and” are separate entries in the source; they are usually repeats but may differ in a detail not shown here. Identical values can stand only once. Results filed as inconclusive are left out. More than one record can exist for a structure, and the calls need not agree. Active and inactive are the calls of the source.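 The calls were made as follows, unless noted: active = normalized viability below 100% at a tested concentration; inactive = the rest.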

With `CN1CCC(=C2c3ccccc3CCc3sccc32)CC1`, the compound was classed as inactive in experiment [1], in experiment [2], in experiment [3] and in experiment [4]. The z-score was -0.441 (inactive) and -0.79 (inactive) in experiment [5] (setting [9]); -0.11 and 0.709 in experiment [5] (setting [10]).
`NS(=O)(=O)c1cc2c(cc1Cl)NC(C(Cl)Cl)NS2(=O)=O` (configuration not stated): the outcome in experiment [1], in experiment [2], in experiment [3] and in experiment [4] was inactive. In addition, the z-score in experiment [5] (setting [9]) is -0.307 (inactive) and 0.588 (inactive) and 0.372 (inactive); in experiment [5] (setting [10]) it was 0.662 and 0.211 and -0.506.
Regarding `O=C(NCCO[N+](=O)[O-])c1cccnc1`, the compound was classed as inactive in experiment [1], in experiment [2] and in experiment [4]. In addition, the z-score was -0.335 (inactive) and 0.466 (inactive) and -0.214 (inactive) in experiment [5] (setting [9]); -0.979 and 0.348 and 0.117 in experiment [5] (setting [10]).
For the compound `CCN1CCN(C(=O)N[C@@H](C(=O)N[C@@H]2C(=O)N3C(C(=O)O)=C(CSc4nnnn4C)CS[C@H]23)c2ccc(O)cc2)C(=O)C1=O`, the compound was classed as inactive in experiment [1], in experiment [3] and in experiment [4]. For the same compound, the fold change in experiment [6] (setting [11]) is 0.863 (inactive) and 0.844 (inactive); in experiment [6] (setting [12]), 1.41 and 1.35. In addition, the cell count in experiment [6] (setting [13]) was 7800 and 9270; in experiment [6] (setting [14]) it was 9050 and 11000. The z-score is -0.583 (inactive) and -0.0634 (inactive) in experiment [5] (setting [9]); -0.0146 and -0.684 in experiment [5] (setting [10]).
`CO[C@@H]1[C@@H](OC(N)=O)[C@@H](O)[C@H](Oc2ccc3c(O)c(NC(=O)c4ccc(O)c(CC=C(C)C)c4)c(=O)oc3c2C)OC1(C)C`: the outcome in experiment [1], in experiment [2] and in experiment [4] was inactive. Further, the fold change in experiment [6] (setting [11]) was 0.761 (inactive); in experiment [6] (setting [12]), 1.98. The values for the cell count in experiment [6] (setting [13]) and in experiment [6] (setting [14]) were 10300 and 13600, respectively. Moreover, the z-score is 0.0759 (inactive) in experiment [5] (setting [9]) and -1.01 in experiment [5] (setting [10]).
For orientation: AC50 means the midpoint of the concentration-response curve, whichever way the signal moves. As usually defined, the viability is a read-out of living cells in per cent, often relative to untreated cells. On to `Cc1ccc(NC(=O)c2ccc(CN3CCN(C)CC3)cc2)cc1Nc1nccc(-c2cccnc2)n1`, for which, in experiment [1], the half-maximal activity concentration (AC50) was 23.5 µM (active). Besides, the compound was called inactive in experiment [2]. This compound also showed an SSMD in experiment [7] of 2.47. The same compound returned a cell count in experiment [7] of 6720. In experiment [7], the plate-normalised HSF1 focus index was 1.13 (inactive). For the same compound, the viability in experiment [8] (at 0.000305 µM, OCI-C5x cells, with rucaparib 10 µM, 100% = cells with rucaparib alone) was 112% (inactive) and 107% (inactive); in experiment [8] (at 0.000305 µM, OCI-C5x cells, without rucaparib) it was 107% (inactive) and 98.4% (active); in experiment [8] (at 0.000305 µM, OCI-P5x cells, with rucaparib 20 µM, 100% = cells with rucaparib alone), 97.9% (active) and 85.2% (active); in experiment [8] (at 0.000305 µM, OCI-P5x cells, without rucaparib), 98.1% (active) and 85.5% (active); in experiment [8] (at 0.00122 µM, OCI-C5x cells, with rucaparib 10 µM, 100% = cells with rucaparib alone), 109% (inactive) and 103% (inactive); in experiment [8] (at 0.00122 µM, OCI-C5x cells, without rucaparib) it was 106% (inactive) and 98.3% (active). Also, the viability was 95.4% (active) and 92.7% (active) in experiment [8] (at 0.00122 µM, OCI-P5x cells, with rucaparib 20 µM, 100% = cells with rucaparib alone); 96.8% (active) and 89.4% (active) in experiment [8] (at 0.00122 µM, OCI-P5x cells, without rucaparib); 113% (inactive) and 114% (inactive) in experiment [8] (at 0.00488 µM, OCI-C5x cells, with rucaparib 10 µM, 100% = cells with rucaparib alone); 108% (inactive) and 102% (inactive) in experiment [8] (at 0.00488 µM, OCI-C5x cells, without rucaparib); 92.2% (active) and 93.1% (active) in experiment [8] (at 0.00488 µM, OCI-P5x cells, with rucaparib 20 µM, 100% = cells with rucaparib alone); 99.4% (active) and 94.5% (active) in experiment [8] (at 0.00488 µM, OCI-P5x cells, without rucaparib). For the same compound, the viability in experiment [8] (at 0.0195 µM, OCI-C5x cells, with rucaparib 10 µM, 100% = cells with rucaparib alone) is 120% (inactive) and 104% (inactive); in experiment [8] (at 0.0195 µM, OCI-C5x cells, without rucaparib) it was 112% (inactive) and 98.4% (active); in experiment [8] (at 0.0195 µM, OCI-P5x cells, with rucaparib 20 µM, 100% = cells with rucaparib alone) it was 94.9% (active) and 104% (inactive); in experiment [8] (at 0.0195 µM, OCI-P5x cells, without rucaparib) it was 95% (active) and 94.1% (active); in experiment [8] (at 0.0781 µM, OCI-C5x cells, with rucaparib 10 µM, 100% = cells with rucaparib alone), 123% (inactive) and 97.7% (active); in experiment [8] (at 0.0781 µM, OCI-C5x cells, without rucaparib) it was 115% (inactive) and 101% (inactive). Also, the viability in experiment [8] (at 0.0781 µM, OCI-P5x cells, with rucaparib 20 µM, 100% = cells with rucaparib alone) is 95% (active) and 100% (inactive); in experiment [8] (at 0.0781 µM, OCI-P5x cells, without rucaparib), 96.1% (active) and 97.9% (active); in experiment [8] (at 0.313 µM, OCI-C5x cells, with rucaparib 10 µM, 100% = cells with rucaparib alone), 120% (inactive) and 104% (inactive); in experiment [8] (at 0.313 µM, OCI-C5x cells, without rucaparib), 110% (inactive) and 103% (inactive); in experiment [8] (at 0.313 µM, OCI-P5x cells, with rucaparib 20 µM, 100% = cells with rucaparib alone), 100% (inactive) and 103% (inactive); in experiment [8] (at 0.313 µM, OCI-P5x cells, without rucaparib), 96.2% (active) and 101% (inactive). Moreover, the viability in experiment [8] (at 1.25 µM, OCI-C5x cells, with rucaparib 10 µM, 100% = cells with rucaparib alone) is 118% (inactive) and 105% (inactive); in experiment [8] (at 1.25 µM, OCI-C5x cells, without rucaparib) it was 115% (inactive) and 106% (inactive); in experiment [8] (at 1.25 µM, OCI-P5x cells, with rucaparib 20 µM, 100% = cells with rucaparib alone), 95.6% (active) and 99.9% (active); in experiment [8] (at 1.25 µM, OCI-P5x cells, without rucaparib), 95.1% (active) and 100% (inactive); in experiment [8] (at 5 µM, OCI-C5x cells, with rucaparib 10 µM, 100% = cells with rucaparib alone) it was 133% (inactive) and 131% (inactive); in experiment [8] (at 5 µM, OCI-C5x cells, without rucaparib), 124% (inactive) and 134% (inactive). In addition, the viability is 84.6% (active) and 98.4% (active) in experiment [8] (at 5 µM, OCI-P5x cells, with rucaparib 20 µM, 100% = cells with rucaparib alone); 89.8% (active) and 103% (inactive) in experiment [8] (at 5 µM, OCI-P5x cells, without rucaparib).

(Values after PubChem BioAssay.)
